This note sets out measurements from PubChem BioAssay.

Calls of active or inactive are those of the source.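 Rule for the calls, unless noted: active = inhibition at or above 50% at 10 µM; inactive = inhibition below 50%.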

Assay [1] can be described thus: inhibitors of TNFa-induced NFkB p65 translocation, primary screen, imaging, HUVEC, MLSMR starter and 10KST1 sets (AID 438;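 active = inhibition above 20% together with a positive visual image hit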;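 note: compound added about 3h40 before a 20 min TNFalpha stimulation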;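 for inhibition: signal is the nuclear over cytoplasmic p65 intensity ratio per well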). To be noted: HUVEC TNFa-induced p65 nuclear translocation; cell count: measured here: nuclei count (cytotoxicity indicator), at 2.08 µM; inhibition: at 2 µM, stronger effect = higher value, 0% TNFa-plus-vehicle, 100% no-TNFa wells.
Assay [2] is described as follows: inhibitors of mutant huntingtin aggregation, primary screen, imaging, exon1htt(103Q)mCFP cells, high-content imaging (AID 483;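 active = visual image review flags a hit and inhibition of aggregation exceeds 20%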;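 note: compound exposure lasted 3 days before fixation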;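 for nuclei count: percent of the per-plate median nuclei count of sample wells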). To be noted: exon1htt(103Q)mCFP cell line, aggregate imaging, at 2 µM; inhibition of aggregation: stronger effect = higher value; nuclei count: measured here: cell count, toxicity.
The nature of assay [3]: inhibitors of E-selectin induction by TNFa, primary screen, imaging, HUVEC, immunofluorescence, MLSMR starter and 10KST1 sets (AID 487;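 active = visually confirmed hit in the image check and inhibition above 20%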;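 for inhibition: signal is fraction of cell area covered by stained E-selectin grains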;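 for nuclei count: 100% = median nuclei count of all wells on the same plate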). The conditions noted are these: HUVEC TNFalpha-induced E-selectin immunofluorescence imaging, at 2 µM; inhibition: stronger effect = higher value; nuclei count: measured here: cell number, toxicity.
Assay [4] has as its target Voltage-gated potassium channel subunit beta-2 (Rattus norvegicus) (UniProt P62483). In words: KvBeta enzyme negative modulators, primary screen, biochemical, NADPH fluorescence (AID 622;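 active = fluorescence slope higher than the sample average by over 3 SD, cut at about -0.22 in these data, passing the limit was not always enough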;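 note: slope of raw intensity against log time taken from 70 to 1610 s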). The conditions noted are these: recombinant KvBeta, 4-cyanobenzaldehyde reduction, at 10 µM, stronger effect = higher value.
Assay [5] has the same target. As to the kind of experiment: KvBeta positive modulators, primary screen, biochemical, NADPH fluorescence (AID 623;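 active = NADPH fluorescence slope more negative than the mean of all samples by about 3 SD, 99.7% confidence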;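 note: fluorescence intensity change per second fitted from 20 to 320 s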). The conditions noted are these: Recombinant KvBeta, NADPH fluorescence decrease slope, 10 min; at 10 µM; stronger effect = lower value.
In assay [6] the target is Alpha-2C adrenergic receptor (Homo sapiens) (UniProt P18825). As to the kind of experiment: modulators of alpha2C/GIRK thallium flux, primary screen, cell-based, HEK293 alpha2C/GIRK1/2 (AID 624;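 active = fluorescence slope after compound addition differing from the mean of all screened samples at 99.7% confidence, in either direction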;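 note: slope of fluorescence ratio to pre-addition baseline per second over 15 to 24 s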). The conditions noted are these: thallium flux BTC fluorescence, at 10 µM, actives lie on both sides.
A short description of assay [7]: inhibitors of Sendai virus-induced IRF3 signaling, primary screen, TLR/RLR signaling modifier project, cell-based, Sendai virus stimulus, luciferase, 10K MLSCN set (AID 602276).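 Note: firefly luciferase from ISG56 promoter only with Renilla not read in this screen; 0% = Sendai virus plus DMSO and 100% = medium plus DMSO without virus.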 The conditions noted are these: HEK293 RL24 IRF3 luciferase reporter, at 10 µM, stronger effect = higher value. Background: A reporter such as luciferase makes a cellular process visible.
Assay [8] can be described thus: inhibitors of poly I:C-induced TLR3 signaling, primary screen, cell-based, poly I:C stimulus, luciferase, 10K MLSCN set (AID 602277;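 active = inhibition of the reporter signal at or above 50%; inactive = inhibition below 50%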). To be noted: HEK293-TLR3 RL24 IRF3 luciferase reporter, at 10 µM, stronger effect = higher value.

Voltage-gated potassium channel subunit beta-2 (Rattus norvegicus), sequence (P62483 whole entry, looked up): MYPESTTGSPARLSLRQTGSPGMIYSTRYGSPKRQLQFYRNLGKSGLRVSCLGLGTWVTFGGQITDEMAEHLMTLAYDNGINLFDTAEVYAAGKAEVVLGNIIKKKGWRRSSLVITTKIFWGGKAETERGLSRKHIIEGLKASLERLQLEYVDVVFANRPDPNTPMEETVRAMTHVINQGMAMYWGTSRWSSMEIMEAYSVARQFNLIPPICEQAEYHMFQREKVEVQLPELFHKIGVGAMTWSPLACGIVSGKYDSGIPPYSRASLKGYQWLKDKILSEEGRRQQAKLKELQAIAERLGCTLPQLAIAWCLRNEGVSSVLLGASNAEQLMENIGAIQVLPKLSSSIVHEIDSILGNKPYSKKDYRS
Alpha-2C adrenergic receptor (Homo sapiens), sequence (P18825 whole entry, looked up): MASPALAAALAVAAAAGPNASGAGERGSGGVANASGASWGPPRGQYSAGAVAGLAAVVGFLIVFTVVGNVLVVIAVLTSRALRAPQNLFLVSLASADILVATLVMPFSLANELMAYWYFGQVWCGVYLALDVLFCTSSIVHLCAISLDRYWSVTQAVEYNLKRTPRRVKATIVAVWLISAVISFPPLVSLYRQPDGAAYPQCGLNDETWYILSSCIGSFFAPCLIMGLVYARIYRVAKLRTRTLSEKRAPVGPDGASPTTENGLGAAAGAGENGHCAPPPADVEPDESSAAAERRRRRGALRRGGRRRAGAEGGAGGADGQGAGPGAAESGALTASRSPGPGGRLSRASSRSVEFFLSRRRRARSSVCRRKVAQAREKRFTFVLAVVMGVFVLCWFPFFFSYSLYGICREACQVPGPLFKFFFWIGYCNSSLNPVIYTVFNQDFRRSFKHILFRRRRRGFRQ

Turning to `CCOC(=O)C1CCN(c2c(NCCN3CCN(c4ccccc4)CC3)c(=O)c2=O)CC1`, the cell count in assay [1] is 533. Further, the inhibition in assay [1] was 7.8% (inactive); in assay [3], -115% (inactive); in assay [7] it was 1.01% (inactive); in assay [8], 28.4% (inactive). Moreover, the inhibition of aggregation in assay [2] was 7.2% (inactive). In addition, the nuclei count came to 96.5% in assay [2] and 95.9% in assay [3]. In assay [4], the fluorescence slope is -0.6 (inactive). The NADPH fluorescence slope in assay [5] was -1.7e-05 (inactive). The slope in assay [6] is 0.00543 (inactive).

Regarding `COc1cccc(C(c2nnnn2CCc2ccccc2)N2CCN(c3ccccc3)CC2)c1OC` (stereo not drawn), the cell count in assay [1] was 605. The inhibition was -23.5% (inactive) in assay [1], 48.8% (inactive) in assay [3], 18.8% (inactive) in assay [7] and 10.1% (inactive) in assay [8]. The inhibition of aggregation in assay [2] was -19.6% (inactive). The nuclei count in assay [2] worked out at 94.9%; in assay [3], 91.6%. Further, the fluorescence slope in assay [4] is -0.516 (inactive). Also, the NADPH fluorescence slope in assay [5] was -3e-06 (inactive). Also, the slope in assay [6] was 0.00514 (inactive).

For `COC(=O)CN(c1ccc(C)c(Cl)c1)S(C)(=O)=O`, in assay [1], the cell count was found to be 322. The inhibition in assay [1] is 4% (inactive); in assay [3], 13.8% (inactive); in assay [7] it was 13.7% (inactive); in assay [8] it was 19.8% (inactive). In addition, in assay [2], the inhibition of aggregation is -11.9% (inactive). For the same compound, the nuclei count was 117% in assay [2] and 110% in assay [3]. For the same compound, the fluorescence slope in assay [4] is -0.506 (inactive). For the same compound, in assay [5], the NADPH fluorescence slope is -4.6e-05 (inactive). Moreover, the slope in assay [6] is 0.00698 (inactive).

Take `CCOC(=O)N1CCN(C(=O)COc2ccc(S(=O)(=O)NC(C)C)cc2)CC1`: the cell count in assay [1] was determined as 623. For the same compound, the inhibition in assay [1] is 6.2% (inactive); in assay [3], 11.5% (inactive); in assay [7], 10.8% (inactive); in assay [8] it was 24.1% (inactive). Also, the inhibition of aggregation in assay [2] was -5.3% (inactive). The nuclei count in assay [2] was 110%; in assay [3] it was 115%. Moreover, the fluorescence slope in assay [4] is -0.548 (inactive). In assay [5], the NADPH fluorescence slope is -3.6e-05 (inactive). The slope in assay [6] is 0.00507 (inactive).

In the case of `O=c1sc(Nc2ccccc2)nc2ccsc12`, the cell count in assay [1] was determined as 323. Besides, the inhibition in assay [1] was -9.8% (inactive); in assay [3], -36.8% (inactive); in assay [7] it was -17.1% (inactive); in assay [8], -57.8% (inactive). Moreover, the inhibition of aggregation in assay [2] was -0.2% (inactive). Besides, the values for the nuclei count in assay [2] and in assay [3] were 91.4% and 122%, respectively. Also, the fluorescence slope in assay [4] is -0.334 (inactive). Also, the NADPH fluorescence slope in assay [5] is -2.1e-05 (inactive). Also, the slope in assay [6] is 0.00308 (inactive).

For `CCOC(=O)c1nnc(-c2ccccc2)o1`, the cell count in assay [1] came to 620. Besides, the inhibition in assay [1] was 2.2% (inactive); in assay [3], -14.5% (inactive); in assay [7], 17.6% (inactive); in assay [8], -1.89% (inactive). In assay [2], the inhibition of aggregation was -2.9% (inactive). The nuclei count in assay [2] came to 114%; in assay [3], 89.7%. Moreover, the fluorescence slope in assay [4] is -0.592 (inactive). In assay [5], the NADPH fluorescence slope is -3.3e-05 (inactive). Moreover, the slope in assay [6] was 0.00603 (inactive).

Consider `COc1ccc(Cn2c(-c3ccco3)nc3oc4ccccc4c(=O)c3c2=O)cc1`, for which the cell count in assay [1] amounted to 492. Besides, the inhibition was -7.6% (inactive) in assay [1], -22% (inactive) in assay [3], -1.06% (inactive) in assay [7] and -24.4% (inactive) in assay [8]. Further, the inhibition of aggregation in assay [2] is -68.5% (inactive). Also, the values for the nuclei count in assay [2] and in assay [3] were 90.1% and 115%, respectively. The fluorescence slope in assay [4] was -0.491 (inactive). In addition, the NADPH fluorescence slope in assay [5] is -2.1e-05 (inactive). The slope in assay [6] is 0.00596 (inactive).

In the case of `CCc1ccc(NC(=O)CS(=O)CC(=O)NCC2OCCc3ccccc32)cc1` (stereo not drawn), the cell count in assay [1] amounted to 698. Also, the inhibition in assay [1] was -4.5% (inactive); in assay [3] it was -119% (inactive); in assay [7], 9.39% (inactive); in assay [8], 13.4% (inactive). In addition, the inhibition of aggregation in assay [2] is 6.4% (inactive). Also, the figures for the nuclei count in assay [2] and in assay [3] were 102% and 114%, respectively. Further, in assay [4], the fluorescence slope was -0.415 (inactive). Moreover, in assay [5], the NADPH fluorescence slope was -3.6e-05 (inactive). Besides, the slope in assay [6] is 0.00515 (inactive).

On to `Cn1cc(Br)c(C(=O)NC2CCCCC2)n1`, for which the cell count in assay [1] was 483. The inhibition was -5.1% (inactive) in assay [1], -145% (inactive) in assay [3], 7.35% (inactive) in assay [7] and 5.88% (inactive) in assay [8]. Also, in assay [2], the inhibition of aggregation is -0.3% (inactive). Further, the nuclei count amounted to 105% in assay [2] and 238% in assay [3]. Moreover, the fluorescence slope in assay [4] was -0.408 (inactive). Further, the NADPH fluorescence slope in assay [5] was 1.7e-05 (inactive). In assay [6], the slope is 0.00924 (inactive).

Regarding `CCOc1cccc(C(=O)N2CCCCC2c2cccnc2)c1` (stereo not drawn), in assay [1], the cell count is 269. The inhibition in assay [1] was -0.4% (inactive); in assay [3], -148% (inactive); in assay [7] it was 9.72% (inactive); in assay [8], 19.7% (inactive). Moreover, the inhibition of aggregation in assay [2] is -24.6% (inactive). The results for the nuclei count in assay [2] and in assay [3] were 95.1% and 101%, respectively. The fluorescence slope in assay [4] was -0.526 (inactive). Further, the NADPH fluorescence slope in assay [5] is -4.2e-05 (inactive). The slope in assay [6] was 0.00421 (inactive).

In the case of `Oc1ccc(-c2n[nH]c(=S)n2Cc2ccccc2)cc1`, the cell count in assay [1] is 409. For the same compound, the inhibition in assay [1] is 9.6% (inactive); in assay [3], -75.1% (inactive); in assay [7], -8.79% (inactive); in assay [8], -1.56% (inactive). Besides, the inhibition of aggregation in assay [2] is -13.1% (inactive). Besides, the nuclei count is 109% in assay [2] and 116% in assay [3]. For the same compound, the fluorescence slope in assay [4] is -0.485 (inactive). In addition, the NADPH fluorescence slope in assay [5] is 4.7e-05 (inactive). Also, the slope in assay [6] was 0.00348 (inactive).

Consider `CCCNS(=O)(=O)c1ccc(OCC(=O)NCc2ccco2)cc1`, for which the cell count in assay [1] worked out at 603. Besides, the inhibition in assay [1] is 11.7% (inactive); in assay [3] it was -76.7% (inactive); in assay [7] it was -6.02% (inactive); in assay [8], -17.4% (inactive). In assay [2], the inhibition of aggregation was -6% (inactive). In addition, the figures for the nuclei count in assay [2] and in assay [3] were 110% and 126%, respectively. The fluorescence slope in assay [4] was -0.478 (inactive). The NADPH fluorescence slope in assay [5] was 8.5e-05 (inactive). Moreover, in assay [6], the slope is 0.00584 (inactive).

Regarding `CCCCCc1c(C)nc(N2CCc3ccccc32)[nH]c1=O`, in assay [1], the cell count is 398. For the same compound, the inhibition in assay [1] was -2.2% (inactive); in assay [3] it was -5.8% (inactive); in assay [7], 13.9% (inactive); in assay [8], -33.8% (inactive). For the same compound, the inhibition of aggregation in assay [2] is -1.3% (inactive). For the same compound, the nuclei count in assay [2] stood at 112%; in assay [3], 89.4%. Besides, the fluorescence slope in assay [4] is -0.609 (inactive). Also, the NADPH fluorescence slope in assay [5] is 1.7e-05 (inactive). The slope in assay [6] was 0.00814 (inactive).

The inhibition is the change of the read-out against control, counted positive when it falls.
